“And” between values parts separate entries of the source, which are not always exact repeats. Equal values may be shown once. Where a structure was tested more than once in an assay, its records may differ in their call. The source made the active and inactive calls. The calls were made as follows: active = hit-call score of the fitted dose curve at least 0.9, where 1 is the maximum; inactive = score below 0.9.
Assays:
[1] = target: Bile acid receptor (Homo sapiens) (UniProt Q96RI1); test: ATG_IR1_CIS: Attagene CIS-FACTORIAL HepG2 Assay for human Nuclear Receptor Subfamily 1 Group H Member 4 (NR1H4), IR1 submotif (AID 2282946); conditions: IR1 reporter transcription, actives raise or lower the signal
Outline: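 Transient MRTU transfection, HepG2; 24 h dosing; RNA → RT-PCR → 6-FAM primer extension → HpaI digest → capillary electrophoresis fluorescence. Gain/loss of signal fitted relative to DMSO.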

[2] = ATG_GRE_CIS: Attagene CIS-FACTORIAL HepG2 Assay for human Glucocorticoid Response Elements (GRE) (AID 2282947); conditions: HepG2 GRE cis-reporter, Attagene multiplex mRNA; actives raise or lower the signal
Outline: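 HepG2 cells transiently transfected with multiple cis-promoter reporter units measure endogenous TF activity; 24 h compound exposure. Reporter mRNA quantified by RT-PCR, FAM labelling, HpaI digestion and capillary electrophoresis; bidirectional fit vs DMSO baseline.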

[3] = ATG_ISRE_CIS: Attagene CIS-FACTORIAL HepG2 Assay for human Interferon Regulatory Factor 1 (IRF1) binding to an Interferon-Stimulated Response Element (ISRE) (AID 2282948); conditions: HepG2 ISRE cis-reporter (Attagene), mRNA transcription readout; actives raise or lower the signal
Outline: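 Quantitation relies on labelled RT-PCR fragments separated by capillary electrophoresis. Human HepG2 cells bearing cis-promoter reporter constructs were treated 24 h; DMSO served as baseline for bidirectional fitting.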

[4] = ATG_M_32_CIS: Attagene CIS-FACTORIAL HepG2 Assay for M32 Transcription Factor (Internal Marker) (AID 2282949); conditions: HepG2 Attagene cis-factorial M32 reporter, mRNA; actives raise or lower the signal;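 also: background control marker of the multiplexed CIS panel rather than a real target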
Outline: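 Following 24 h chemical exposure of HepG2 cells transiently expressing cis-promoter reporter constructs, reporter transcript levels were determined by RT-PCR with fluorescent labelling and capillary electrophoresis, then fitted bidirectionally against DMSO.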

[5] = ATG_M_06_CIS: Attagene CIS-FACTORIAL HepG2 Assay for M06 Transcription Factor (Internal Marker) (AID 2282950); conditions: HepG2 Attagene CIS-FACTORIAL M06 internal marker reporter; actives raise or lower the signal
Outline: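 One of many multiplexed endpoints: HepG2 reporter mRNA after 24 h dosing, detected by RT-PCR and capillary electrophoresis fluorescence; gain or loss of signal analysed against DMSO.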

[6] = target: Hypoxia-inducible factor 1-alpha (Homo sapiens) (UniProt Q16665); test: ATG_HIF1a_CIS: Attagene CIS-FACTORIAL HepG2 Assay for human Hypoxia Inducible Factor 1 (HIF1A) (AID 2282951); conditions: HepG2 Attagene cis-factorial HIF1a reporter transcription; actives raise or lower the signal
Outline: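 Measures endogenous transcription-factor activity through cis-regulated reporter mRNA in HepG2. Cells dosed 24 h; transcripts quantified by RT-PCR with 6-FAM-labelled products separated by capillary electrophoresis; DMSO serves as negative control.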

[7] = target: Hepatocyte nuclear factor 6 (Homo sapiens) (UniProt Q9UBC0); test: ATG_HNF6_CIS: Attagene CIS-FACTORIAL HepG2 Assay for human Hepatocyte Nuclear Factor 6 (HNF6) (AID 2282952); conditions: HepG2 Attagene cis-factorial HNF6 reporter transcription; actives raise or lower the signal
Outline: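 HepG2 cells transiently transfected with cis-element-driven multiplexed reporter units measuring endogenous transcription factor activity. After 24 h exposure, reporter mRNA quantified by RT-PCR, FAM-labelled fragments and capillary electrophoresis; bidirectional fitting versus DMSO.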

[8] = ATG_MRE_CIS: Attagene CIS-FACTORIAL HepG2 Assay for human Metal Responsive Element (MRE) (AID 2282954); conditions: HepG2 MRE cis-reporter transcription, Attagene multiplex; actives raise or lower the signal
Outline: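 HepG2 cells transiently transfected with multiple cis-element reporter units measure endogenous MTF1-driven transcription. After 24 h compound exposure, reporter mRNA is quantified by RT-PCR with 6-FAM labelling, HpaI digestion and capillary electrophoresis; bidirectional fits versus DMSO.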

[9] = ATG_PBREM_CIS: Attagene CIS-FACTORIAL HepG2 Assay for human Phenobarbital-responsive Enhancer Module (PBREM) (AID 2282955); conditions: HepG2 PBREM cis-reporter, Attagene multiplexed transcription; actives raise or lower the signal
Outline: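 Fluorescence of labelled reporter cDNA fragments, resolved by capillary electrophoresis, gives mRNA induction in transfected HepG2 cells treated for 24 h; DMSO serves as negative control and baseline.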

[10] = target: Paired box protein Pax-6 (Homo sapiens) (UniProt P26367); test: ATG_Pax6_CIS: Attagene CIS-FACTORIAL HepG2 Assay for human Paired Box 6 (PAX6) (AID 2282956); conditions: HepG2 CIS-FACTORIAL PAX6 reporter transcription, RNA readout; actives raise or lower the signal
Outline: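 After twenty-four hours of chemical exposure, transfected HepG2 cells are harvested for RNA. Cis-promoter reporter transcripts are amplified, fluorescently labelled and sized by capillary electrophoresis, with gain and loss of signal scored against DMSO.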

[11] = ATG_PXRE_CIS: Attagene CIS-FACTORIAL HepG2 Assay for human Pregnane X Receptor Element (PXRE) (AID 2282957); conditions: HepG2 Attagene CIS-FACTORIAL PXRE reporter, mRNA; actives raise or lower the signal
Outline: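 HepG2 cells transiently transfected with cis-element-driven multiplexed reporter units; after 24 h chemical exposure, reporter mRNA measured by RT-PCR, 6-FAM labelling, HpaI digestion and capillary electrophoresis. Bidirectional fitting relative to DMSO.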

[12] = ATG_PPRE_CIS: Attagene CIS-FACTORIAL HepG2 Assay for human Peroxisome Proliferator-activated Response Element (PPRE) (AID 2282958); conditions: HepG2 PPRE cis-element reporter, Attagene transcription factor profiling; actives raise or lower the signal
Outline: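 Cells are first transfected transiently with the multiplexed reporter library, then dosed for 24 h. Total RNA is reverse-transcribed, amplified, fluorescently end-labeled and HpaI-cut before capillary electrophoresis; activity is fitted bidirectionally against DMSO controls.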

[13] = ATG_RORE_CIS: Attagene CIS-FACTORIAL HepG2 Assay for human RAR-related Orphan Receptor Element (RORE) (AID 2282959); conditions: HepG2 Attagene cis-factorial RORE reporter, mRNA; actives raise or lower the signal
Outline: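 Cells were HepG2 carrying transfected cis-regulated reporter constructs, dosed for 24 hours. Total RNA was reverse-transcribed and reporter cDNA amplified, fluorescently labeled and sized by capillary electrophoresis. Activity was fitted bidirectionally relative to DMSO.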

[14] = ATG_Sox_CIS: Attagene CIS-FACTORIAL HepG2 Assay for human SRY-box transcription factor (SOX) (AID 2282960); conditions: HepG2 Attagene cis-factorial SOX reporter, mRNA; actives raise or lower the signal
Outline: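 Transient MRTU transfection of HepG2; 24 h compound incubation; TriZol RNA, oligo(dT) RT, PCR, 6-FAM primer extension, HpaI cut, CE. Bidirectional fit, DMSO = baseline.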

[15] = target: Transcription factor Sp1 (Homo sapiens) (UniProt P08047); test: ATG_Sp1_CIS: Attagene CIS-FACTORIAL HepG2 Assay for human Specificity Protein 1 (Sp1) (AID 2282961); conditions: HepG2 Sp1 cis-reporter transcription, actives raise or lower the signal
Outline: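 Endogenous Sp1 activity was gauged in human liver HepG2 cells bearing transfected reporter units under a cis-regulating promoter. After 24 h dosing, reporter mRNA was quantified by RT-PCR with capillary electrophoresis, and activity fitted bidirectionally versus DMSO.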

[16] = ATG_SREBP_CIS: Attagene CIS-FACTORIAL HepG2 Assay for human Sterol Regulatory Element Binding (SREBP) (AID 2282962); conditions: HepG2 Attagene cis-factorial SREBP reporter, mRNA; actives raise or lower the signal
Outline: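 Twenty-four hours after chemical dosing of transfected HepG2 cultures, reporter RNA was converted to cDNA, amplified, end-labelled with 6-FAM and resolved by capillary electrophoresis. Responses were fitted relative to DMSO.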

[17] = target: Signal transducer and activator of transcription 3 (Homo sapiens) (UniProt P40763); test: ATG_STAT3_CIS: Attagene CIS-FACTORIAL HepG2 Assay for human Signal Transducer and Activator of Transcription 3 (STAT3) (AID 2282963); conditions: HepG2, Attagene cis-factorial STAT3 reporter transcription; actives raise or lower the signal
Outline: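 HepG2 cells transiently transfected with cis-element-driven multiple reporter transcription units; after 24 h chemical exposure, reporter mRNA measured by RT-PCR, 6-FAM primer-extension labelling, HpaI digestion and capillary electrophoresis. Bidirectional fitting versus DMSO baseline.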

[18] = ATG_TA_CIS: Attagene CIS-FACTORIAL HepG2 Assay for human TA Basal Promoter (AID 2282964); conditions: HepG2 Attagene CIS-factorial TA basal promoter reporter; actives raise or lower the signal
Outline: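 Transient MRTU transfection of HepG2 preceded 24 h compound exposure. Reporter mRNA levels were then read by RT-PCR with capillary electrophoresis, and this background-control endpoint was fitted bidirectionally to DMSO.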

[19] = target: Heat shock factor protein 1 (Homo sapiens) (UniProt Q00613); test: ATG_HSE_CIS: Attagene CIS-FACTORIAL HepG2 Assay for human Heat Shock Transcription Factor 1 (HSE) (AID 2282953); conditions: HepG2 HSE cis-reporter, Attagene RNA transcription; actives raise or lower the signal
Outline: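 Using HepG2 with transfected cis-driven reporter constructs, compound effects on endogenous factor activity are scored as reporter mRNA change at 24 h. Detection: RT-PCR, HpaI digestion, capillary electrophoresis; bidirectional fitting to DMSO.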

Measured: AC50

Chain of Heat shock factor protein 1 (Homo sapiens) (Q00613 whole entry, looked up): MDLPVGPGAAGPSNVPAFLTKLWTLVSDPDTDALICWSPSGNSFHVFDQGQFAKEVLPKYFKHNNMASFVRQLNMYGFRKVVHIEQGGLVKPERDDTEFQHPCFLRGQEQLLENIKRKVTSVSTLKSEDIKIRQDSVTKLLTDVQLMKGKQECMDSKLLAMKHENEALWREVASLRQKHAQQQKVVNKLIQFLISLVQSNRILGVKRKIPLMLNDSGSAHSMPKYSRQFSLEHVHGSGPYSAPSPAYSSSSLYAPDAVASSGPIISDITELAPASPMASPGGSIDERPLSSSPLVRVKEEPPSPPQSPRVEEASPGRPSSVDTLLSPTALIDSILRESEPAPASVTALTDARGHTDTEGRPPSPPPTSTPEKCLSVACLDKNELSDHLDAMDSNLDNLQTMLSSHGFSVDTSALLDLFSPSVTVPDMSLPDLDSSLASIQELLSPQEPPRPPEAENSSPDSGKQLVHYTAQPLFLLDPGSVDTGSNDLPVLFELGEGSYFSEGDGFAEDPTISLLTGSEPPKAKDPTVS
Chain of Transcription factor Sp1 (Homo sapiens) (P08047 whole entry, looked up): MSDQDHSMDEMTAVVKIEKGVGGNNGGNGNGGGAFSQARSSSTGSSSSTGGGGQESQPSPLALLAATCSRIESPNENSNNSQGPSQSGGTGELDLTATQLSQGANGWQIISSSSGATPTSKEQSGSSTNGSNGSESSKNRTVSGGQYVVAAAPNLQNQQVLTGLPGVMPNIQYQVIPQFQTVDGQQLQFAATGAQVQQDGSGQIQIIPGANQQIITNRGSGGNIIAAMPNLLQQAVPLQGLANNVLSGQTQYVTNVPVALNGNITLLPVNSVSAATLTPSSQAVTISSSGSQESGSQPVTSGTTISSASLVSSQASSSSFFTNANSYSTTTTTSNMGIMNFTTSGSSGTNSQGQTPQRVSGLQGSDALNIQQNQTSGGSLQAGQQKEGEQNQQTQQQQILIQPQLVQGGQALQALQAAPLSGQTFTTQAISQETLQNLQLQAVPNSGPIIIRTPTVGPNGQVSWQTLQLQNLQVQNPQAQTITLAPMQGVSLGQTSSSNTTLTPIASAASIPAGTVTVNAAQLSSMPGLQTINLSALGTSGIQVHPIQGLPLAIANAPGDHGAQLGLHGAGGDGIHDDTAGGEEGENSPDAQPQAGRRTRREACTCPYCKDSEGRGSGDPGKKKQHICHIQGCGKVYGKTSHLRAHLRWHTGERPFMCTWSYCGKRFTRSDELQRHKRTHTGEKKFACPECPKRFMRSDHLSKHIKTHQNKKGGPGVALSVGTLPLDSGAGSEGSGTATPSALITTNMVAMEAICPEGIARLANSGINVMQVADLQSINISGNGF
Chain of Paired box protein Pax-6 (Homo sapiens) (P26367 whole entry, looked up): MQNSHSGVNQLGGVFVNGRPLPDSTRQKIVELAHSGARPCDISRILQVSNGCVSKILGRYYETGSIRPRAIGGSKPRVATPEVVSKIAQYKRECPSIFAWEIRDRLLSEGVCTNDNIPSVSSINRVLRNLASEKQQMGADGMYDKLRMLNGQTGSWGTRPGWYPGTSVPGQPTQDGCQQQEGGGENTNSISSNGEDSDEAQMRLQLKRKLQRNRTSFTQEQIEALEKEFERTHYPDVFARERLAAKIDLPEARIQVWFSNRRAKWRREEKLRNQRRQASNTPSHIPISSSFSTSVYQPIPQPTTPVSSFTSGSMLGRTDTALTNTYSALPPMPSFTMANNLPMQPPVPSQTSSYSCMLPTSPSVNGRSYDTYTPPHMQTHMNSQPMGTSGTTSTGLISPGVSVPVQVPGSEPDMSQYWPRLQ
Chain of Hepatocyte nuclear factor 6 (Homo sapiens) (Q9UBC0 whole entry, looked up, the tested form may be a part): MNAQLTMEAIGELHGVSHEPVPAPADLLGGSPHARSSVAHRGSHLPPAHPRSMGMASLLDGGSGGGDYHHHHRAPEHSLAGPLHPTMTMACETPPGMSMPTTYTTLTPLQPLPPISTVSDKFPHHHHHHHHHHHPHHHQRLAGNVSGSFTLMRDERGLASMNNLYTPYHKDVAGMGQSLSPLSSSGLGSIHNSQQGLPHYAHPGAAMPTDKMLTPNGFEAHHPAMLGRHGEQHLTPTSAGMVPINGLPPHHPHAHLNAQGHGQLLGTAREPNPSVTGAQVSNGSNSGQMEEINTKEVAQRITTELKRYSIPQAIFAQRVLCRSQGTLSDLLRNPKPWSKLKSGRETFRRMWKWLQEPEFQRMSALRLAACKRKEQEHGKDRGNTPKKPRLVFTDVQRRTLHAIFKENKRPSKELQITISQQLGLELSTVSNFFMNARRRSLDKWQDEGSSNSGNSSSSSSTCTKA
Chain of Signal transducer and activator of transcription 3 (Homo sapiens) (P40763 whole entry, looked up): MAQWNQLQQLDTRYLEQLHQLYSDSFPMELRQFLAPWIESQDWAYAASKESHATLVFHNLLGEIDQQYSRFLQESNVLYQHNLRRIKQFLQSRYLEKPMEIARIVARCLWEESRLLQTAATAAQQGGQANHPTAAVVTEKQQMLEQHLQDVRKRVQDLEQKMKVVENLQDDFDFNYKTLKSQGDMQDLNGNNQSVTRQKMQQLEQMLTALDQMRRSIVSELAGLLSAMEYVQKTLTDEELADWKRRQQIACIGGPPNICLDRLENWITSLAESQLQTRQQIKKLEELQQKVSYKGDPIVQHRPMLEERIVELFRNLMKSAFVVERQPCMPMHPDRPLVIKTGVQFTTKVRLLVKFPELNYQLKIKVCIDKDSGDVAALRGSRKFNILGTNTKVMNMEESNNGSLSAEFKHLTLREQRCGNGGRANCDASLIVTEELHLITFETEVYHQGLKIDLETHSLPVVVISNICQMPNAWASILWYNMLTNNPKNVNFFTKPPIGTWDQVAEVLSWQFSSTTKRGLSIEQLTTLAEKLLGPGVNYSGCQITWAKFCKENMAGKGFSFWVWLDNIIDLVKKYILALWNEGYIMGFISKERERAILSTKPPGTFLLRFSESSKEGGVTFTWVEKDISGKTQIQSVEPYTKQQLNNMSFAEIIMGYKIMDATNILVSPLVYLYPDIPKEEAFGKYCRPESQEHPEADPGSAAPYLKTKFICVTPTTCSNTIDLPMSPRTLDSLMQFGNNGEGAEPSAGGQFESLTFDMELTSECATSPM
Chain of Bile acid receptor (Homo sapiens) (Q96RI1 whole entry, looked up): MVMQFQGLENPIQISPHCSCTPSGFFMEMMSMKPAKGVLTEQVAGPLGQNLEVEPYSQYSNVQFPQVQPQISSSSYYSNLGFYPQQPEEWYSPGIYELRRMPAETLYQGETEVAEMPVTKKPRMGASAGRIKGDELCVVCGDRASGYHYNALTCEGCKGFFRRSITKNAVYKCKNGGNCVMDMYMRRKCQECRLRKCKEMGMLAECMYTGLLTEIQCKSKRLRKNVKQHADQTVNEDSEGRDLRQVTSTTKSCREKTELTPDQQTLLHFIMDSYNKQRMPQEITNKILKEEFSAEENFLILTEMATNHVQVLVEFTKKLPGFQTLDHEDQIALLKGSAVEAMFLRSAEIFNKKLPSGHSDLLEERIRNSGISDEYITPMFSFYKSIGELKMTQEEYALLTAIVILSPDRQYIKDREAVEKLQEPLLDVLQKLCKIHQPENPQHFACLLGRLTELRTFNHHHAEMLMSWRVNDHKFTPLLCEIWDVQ
Chain of Hypoxia-inducible factor 1-alpha (Homo sapiens) (Q16665 whole entry, looked up): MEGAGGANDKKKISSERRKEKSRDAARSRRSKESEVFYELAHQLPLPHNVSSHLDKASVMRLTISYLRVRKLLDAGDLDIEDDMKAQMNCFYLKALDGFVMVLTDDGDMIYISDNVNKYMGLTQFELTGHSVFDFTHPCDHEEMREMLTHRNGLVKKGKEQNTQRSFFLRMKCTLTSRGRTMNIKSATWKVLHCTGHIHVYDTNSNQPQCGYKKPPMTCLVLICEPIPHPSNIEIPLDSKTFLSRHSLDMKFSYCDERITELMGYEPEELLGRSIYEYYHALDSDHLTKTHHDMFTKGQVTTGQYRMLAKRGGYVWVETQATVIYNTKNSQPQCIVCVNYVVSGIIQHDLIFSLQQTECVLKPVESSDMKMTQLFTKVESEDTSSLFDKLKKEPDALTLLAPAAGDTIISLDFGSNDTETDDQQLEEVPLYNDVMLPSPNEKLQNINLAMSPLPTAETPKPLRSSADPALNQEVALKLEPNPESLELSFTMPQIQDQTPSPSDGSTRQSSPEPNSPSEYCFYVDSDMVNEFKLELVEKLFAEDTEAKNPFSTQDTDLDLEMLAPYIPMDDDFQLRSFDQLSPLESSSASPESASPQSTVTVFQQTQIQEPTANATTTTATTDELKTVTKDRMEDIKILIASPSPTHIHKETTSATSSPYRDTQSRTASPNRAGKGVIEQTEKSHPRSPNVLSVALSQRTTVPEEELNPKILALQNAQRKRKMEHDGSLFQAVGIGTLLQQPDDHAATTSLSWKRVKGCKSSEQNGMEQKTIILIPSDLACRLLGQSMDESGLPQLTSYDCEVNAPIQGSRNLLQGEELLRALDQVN

OCC(F)(F)C(F)(F)C(F)(F)C(F)(F)C(F)(F)C(F)(F)F
active: [9] 282 µM | [11] 242 µM | [16] 234 µM
not listed: [19]
inactive: all other assays above

COC(OC(C)=O)c1ccccc1 (configuration not stated)
not listed: [8] | [19]
inactive: all other assays above

CCCCNc1ccccc1
active: [11] 100 µM
not listed: [8] | [13] | [19]
inactive: all other assays above

O=C(O)C(F)(F)C(F)(F)C(F)(F)C(F)(F)C(F)(F)C(F)(F)C(F)(F)C(F)(F)C(F)(F)C(F)F
active: [3] 27.1 µM | [8] 25.3 µM | [11] 18.8 µM | [12] 9.33 µM
not listed: [13]
inactive: all other assays above

O=C(O)C(F)(F)C(F)(F)F
inactive: all assays above

CCc1ccc(C(c2ccc(CC)cc2)C(Cl)Cl)cc1
active: [11] 2.28 µM
not listed: [19]
inactive: all other assays above

C1COCCN1
inactive: [3] | [4] | [5] | [6] | [7] | [8] | [9] | [10] | [11] | [13] | [14] | [15] | [16] | [17] | [18]
active: [11] 27.2 µM

CCCCCCOC(=O)c1ccccc1
not listed: [19]
inactive: all other assays above

O=S(=O)(O)c1ccc2ccccc2c1
active: [11] 11.2 µM and 91 µM
not listed: [2] | [9] | [13] | [19]
inactive: all other assays above

FC(F)(F)C(F)(F)C(F)(F)C(F)(F)C(F)(F)C(F)(F)C(F)(F)I
not listed: [8] | [19]
inactive: all other assays above

OCCCC(F)(F)C(F)(F)C(F)(F)F
not listed: [8] | [19]
inactive: all other assays above

FC(F)(Br)C(F)(F)C(F)(F)C(F)(F)C(F)(F)C(F)(F)Br
not listed: [13]
inactive: all other assays above

— PubChem BioAssay (EPA / NIEHS)
